This is an account of results in PubChem BioAssay (NCATS).

“And” between values parts separate entries of the source, which are not always exact repeats. Identical values can stand only once. Results filed as inconclusive are left out. A number with no mark means an inactive call. The source made the active and inactive calls. Unless noted, the call rests on the fitted dose curve.

The target of assay [1] is Estrogen receptor (Homo sapiens) (UniProt P03372). Put plainly: qHTS assay for small molecule agonists of estrogen receptor alpha signaling (AID 588514).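 Further: 0% = vehicle only and 100% = reference agonist; nearly all actives have a fitted effect of over 70% in size.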 The gist of the method:
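ER-alpha-UAS-bla GripTite HEK293 cells, 5000/well in 2% charcoal/dextran-stripped FBS medium, treated with compound titrations 18 h at 37 C. CCF4 beta-lactamase read by fluorescence after 2 h RT; normalised to 20 nM 17-beta-estradiol (100%) and DMSO (0%), Hill fit for EC50 and efficacy.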
(Quantitative high-throughput screening tests each substance at several concentrations.)

For assay [2], the target named is Bile acid receptor (Homo sapiens) (UniProt Q96RI1). Put plainly: qHTS assay for small molecule antagonists of farnesoid X receptor signaling (AID 588526). Further: on the % scale 0 is the no-effect control and ±100 the full control effect. The essentials: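 Concentration-response titrations were fitted to the Hill equation for half-maximal inhibition and maximal response, with data normalised to 50 uM chenodeoxycholic acid and DMSO control wells. Cells: FXR-UAS-bla HEK293T, dialyzed FBS.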
Bile acid receptor (Homo sapiens), sequence (Q96RI1 whole entry, looked up): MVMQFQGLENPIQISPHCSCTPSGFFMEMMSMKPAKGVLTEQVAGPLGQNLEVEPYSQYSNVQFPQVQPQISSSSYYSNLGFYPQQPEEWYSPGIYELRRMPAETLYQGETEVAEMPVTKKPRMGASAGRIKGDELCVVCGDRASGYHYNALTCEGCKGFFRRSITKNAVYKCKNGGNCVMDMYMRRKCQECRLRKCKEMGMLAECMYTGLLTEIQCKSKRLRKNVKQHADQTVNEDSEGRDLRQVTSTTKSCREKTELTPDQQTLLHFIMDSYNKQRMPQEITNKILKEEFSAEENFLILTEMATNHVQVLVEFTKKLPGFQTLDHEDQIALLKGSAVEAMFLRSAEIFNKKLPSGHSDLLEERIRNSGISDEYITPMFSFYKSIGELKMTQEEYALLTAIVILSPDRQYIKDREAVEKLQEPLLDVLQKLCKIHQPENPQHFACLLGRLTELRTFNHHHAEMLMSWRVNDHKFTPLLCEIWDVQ

Assay [3] deals with Glucocorticoid receptor (Homo sapiens) (UniProt P04150). Put plainly: qHTS assay for small molecule antagonists of glucocorticoid receptor signaling (AID 588533; active means well fitted inhibition curve with a large enough effect in the signal ratio, with a control signal flat, not every such curve was filed as active; the % refers to the signal ratio;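 further: cells stimulated with 2 nM dexamethasone as agonist; on the % scale 0 is the no-effect control and ±100 the full control effect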). The essentials:
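Antagonist-mode qHTS: compound titrations added to GRE-bla HeLa cells, then dexamethasone 2 nM final; 18 h, 37 C. CCF4 FRET fluorescence normalized to dexamethasone and DMSO; IC50 from Hill fit.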

Assay [4] has as its target Peroxisome proliferator-activated receptor gamma (Homo sapiens) (UniProt P37231). Nature of the assay: qHTS assay for small molecule antagonists of peroxisome proliferator-activated receptor gamma signaling (AID 588537; active means well fitted inhibition curve with a large enough effect in the signal ratio, with a control signal flat, not every such curve was filed as active; the % refers to the signal ratio;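 further: reporter cells co-stimulated with 50 nM rosiglitazone agonist during compound treatment; % of control where 0% means no effect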). The essentials: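 We seeded GeneBLAzer HEK293 reporter cells at 3000 per well, allowed 6-6.5 h attachment at 37 C, then co-treated with test compound titrations and 50 nM rosiglitazone overnight (16 h). Inhibition was quantified from 460/530 nm emission ratios.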

The target in assay [5] is Thyroid hormone receptor beta (Homo sapiens) (UniProt P10828). Nature of the assay: qHTS assay for small molecule antagonists of thyroid hormone receptor beta signaling (AID 588547; active means well fitted inhibition curve with a large enough effect in the signal ratio, with a control signal flat, not every such curve was filed as active; the % refers to the signal ratio;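 further: cells stimulated with 0.4 nM T3 agonist during compound exposure; series mostly up to about 77 µM; on the % scale 0 is the no-effect control and ±100 the full control effect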). Conditions: TR-UAS-bla HEK293, beta-lactamase ratio, antagonist mode, 18 h. The essentials:
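TR-UAS-bla GripTite HEK293 cells in 2% charcoal/dextran FBS medium were preincubated 4 h at 37 C, given compound (0.59 nM to 92 uM) plus 0.4 nM T3 (final) for 18 h, then CCF4 for 2 h at RT; Hill fit gave IC50.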

Assay [6] concerns the target Androgen receptor (Homo sapiens) (UniProt P10275). Nature of the assay: qHTS assay for small molecule agonists of androgen receptor signaling (AID 588515; active means well fitted curve in the direction sought with a large enough effect in the signal ratio, with a control signal flat; the % refers to the signal ratio; further: potency means the concentration at half of the fitted maximal effect). Conditions: AR-UAS-bla HEK293, beta-lactamase ratio, agonist 16 h; activation: stronger effect = higher value. The gist of the method:
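EC50 and efficacy came from Hill fits of titrations (up to 92 uM) normalized to 30 nM R1881 as 100% and DMSO as 0%. Compound exposure was 16 h at 37 C on AR-UAS-bla HEK293 cells, with a 405/460/530 nm CCF4 fluorescence read.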

For assay [7] the target is unchanged. Nature of the assay: qHTS assay for small molecule antagonists of androgen receptor signaling (AID 588516; active means well fitted curve in the direction sought with a large enough effect in the signal ratio, with a control signal flat, not every such curve was filed as active; the % refers to the signal ratio; further: on the % scale 0 is the no-effect control and ±100 the full control effect). The essentials:
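Cells were plated and incubated 5 h, compounds added in titration, then R1881 (10 nM final) as agonist. After 16 h at 37 C, CCF4 substrate was loaded for 2 h at room temperature and fluorescence measured.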

Assay [8] addresses Glucocorticoid receptor (Homo sapiens) (UniProt P04150). Nature of the assay: qHTS assay for small molecule agonists of glucocorticoid receptor signaling (AID 588532; active means well fitted curve in the direction sought with a large enough effect in the signal ratio, with a control signal flat; the % refers to the signal ratio;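 further: 100% = dexamethasone at 0.1 µM and 0% = DMSO only wells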). The following applies: HeLa MMTV-bla, beta-lactamase ratio, agonist, 18 h; stronger effect = higher value; percent of dexamethasone control, DMSO zero. The essentials:
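MMTV-bla HeLa, beta-lactamase reporter; medium with 1% charcoal/dextran-stripped FBS; cpds up to 92 uM, 18 h, 37 C; CCF4 readout 460/530 nm; Hill fit → EC50, efficacy vs 0.1 uM dexamethasone = 100%.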

A short description of assay [9]: qHTS assay for small molecule agonists of the antioxidant response element (ARE) signaling pathway (AID 651741; active means well fitted activation curve with a large enough effect in the signal ratio; the % refers to the signal ratio; further: potency means the concentration at half of the fitted maximal effect; on activation: % of control where 0% means no effect). The gist of the method: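 Compounds in DMSO are pinned onto HepG2 ARE-bla cells (2,000/well) that were preincubated 5 h; plates stay 16 h at 37 C, then beta-lactamase activity is detected with LiveBLAzer B/G substrate by fluorescence.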
In assay [10] the target is Estrogen receptor (Homo sapiens) (UniProt P03372). Put plainly: qHTS assay for small molecule antagonists of estrogen receptor alpha signaling (AID 588513; active means well fitted curve in the direction sought with a large enough effect in the signal ratio, with a control signal flat, not every such curve was filed as active; the % refers to the signal ratio; further: on the % scale 0 is the no-effect control and ±100 the full control effect). The essentials: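 Fluorescence from CCF4 substrate after 2 h at room temperature gave reporter activity; cells had been exposed to compound and 0.5nM 17-beta-estradiol for 18 h at 37 C. Hill-equation fitting yielded IC50 and maximal response.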
Estrogen receptor (Homo sapiens), sequence (P03372 whole entry, looked up): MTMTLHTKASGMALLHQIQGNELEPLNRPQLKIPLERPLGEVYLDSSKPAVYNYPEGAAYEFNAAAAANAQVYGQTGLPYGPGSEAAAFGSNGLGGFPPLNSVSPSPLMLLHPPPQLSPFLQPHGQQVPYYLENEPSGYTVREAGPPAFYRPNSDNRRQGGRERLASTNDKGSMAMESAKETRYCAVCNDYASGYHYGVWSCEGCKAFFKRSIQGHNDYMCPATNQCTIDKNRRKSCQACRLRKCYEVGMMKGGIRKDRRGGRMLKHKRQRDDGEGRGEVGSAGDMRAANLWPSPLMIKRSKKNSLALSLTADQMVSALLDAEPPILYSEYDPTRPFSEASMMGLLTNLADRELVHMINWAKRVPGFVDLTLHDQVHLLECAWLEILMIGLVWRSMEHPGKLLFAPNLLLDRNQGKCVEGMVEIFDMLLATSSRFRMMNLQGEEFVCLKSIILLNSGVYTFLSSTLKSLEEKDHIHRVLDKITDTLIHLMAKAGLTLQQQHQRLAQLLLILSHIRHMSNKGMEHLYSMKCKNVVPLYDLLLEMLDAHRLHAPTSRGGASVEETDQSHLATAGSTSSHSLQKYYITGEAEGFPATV

Peroxisome proliferator-activated receptor gamma (Homo sapiens), sequence (P37231 whole entry, looked up): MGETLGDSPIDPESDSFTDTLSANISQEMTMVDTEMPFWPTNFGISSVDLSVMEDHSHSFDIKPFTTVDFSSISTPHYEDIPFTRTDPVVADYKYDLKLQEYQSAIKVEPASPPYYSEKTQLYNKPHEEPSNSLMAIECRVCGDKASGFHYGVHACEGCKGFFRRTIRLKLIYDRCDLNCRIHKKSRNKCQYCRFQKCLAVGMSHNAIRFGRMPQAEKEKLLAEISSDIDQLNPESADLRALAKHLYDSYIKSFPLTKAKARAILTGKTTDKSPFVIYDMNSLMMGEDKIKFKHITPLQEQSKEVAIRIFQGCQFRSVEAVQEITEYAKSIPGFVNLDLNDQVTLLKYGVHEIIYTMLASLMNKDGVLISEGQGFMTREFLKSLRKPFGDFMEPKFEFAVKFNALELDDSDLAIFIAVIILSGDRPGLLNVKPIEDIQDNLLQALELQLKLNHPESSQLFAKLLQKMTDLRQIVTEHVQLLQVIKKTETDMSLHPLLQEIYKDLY
Glucocorticoid receptor (Homo sapiens), sequence (P04150 whole entry, looked up): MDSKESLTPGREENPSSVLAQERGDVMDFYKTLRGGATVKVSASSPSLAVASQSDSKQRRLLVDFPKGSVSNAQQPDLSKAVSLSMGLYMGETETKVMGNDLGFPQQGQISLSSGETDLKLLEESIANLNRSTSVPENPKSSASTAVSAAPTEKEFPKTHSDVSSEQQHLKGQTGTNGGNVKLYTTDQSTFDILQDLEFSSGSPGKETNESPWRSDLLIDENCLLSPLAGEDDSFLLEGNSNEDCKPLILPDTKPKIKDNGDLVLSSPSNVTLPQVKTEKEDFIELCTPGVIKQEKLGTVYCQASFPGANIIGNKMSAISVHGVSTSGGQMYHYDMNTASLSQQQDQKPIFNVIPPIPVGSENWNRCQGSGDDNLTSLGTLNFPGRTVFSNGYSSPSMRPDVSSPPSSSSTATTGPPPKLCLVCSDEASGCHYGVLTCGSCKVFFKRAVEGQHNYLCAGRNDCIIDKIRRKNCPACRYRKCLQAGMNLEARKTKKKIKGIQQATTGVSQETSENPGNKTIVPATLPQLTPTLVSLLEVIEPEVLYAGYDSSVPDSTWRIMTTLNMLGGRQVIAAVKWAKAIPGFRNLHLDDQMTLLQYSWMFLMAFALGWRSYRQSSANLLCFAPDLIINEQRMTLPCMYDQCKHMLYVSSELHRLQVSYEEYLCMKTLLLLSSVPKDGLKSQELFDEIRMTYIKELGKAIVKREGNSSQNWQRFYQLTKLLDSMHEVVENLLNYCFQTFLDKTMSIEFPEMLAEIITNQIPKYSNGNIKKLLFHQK
Thyroid hormone receptor beta (Homo sapiens), sequence (P10828 whole entry, looked up): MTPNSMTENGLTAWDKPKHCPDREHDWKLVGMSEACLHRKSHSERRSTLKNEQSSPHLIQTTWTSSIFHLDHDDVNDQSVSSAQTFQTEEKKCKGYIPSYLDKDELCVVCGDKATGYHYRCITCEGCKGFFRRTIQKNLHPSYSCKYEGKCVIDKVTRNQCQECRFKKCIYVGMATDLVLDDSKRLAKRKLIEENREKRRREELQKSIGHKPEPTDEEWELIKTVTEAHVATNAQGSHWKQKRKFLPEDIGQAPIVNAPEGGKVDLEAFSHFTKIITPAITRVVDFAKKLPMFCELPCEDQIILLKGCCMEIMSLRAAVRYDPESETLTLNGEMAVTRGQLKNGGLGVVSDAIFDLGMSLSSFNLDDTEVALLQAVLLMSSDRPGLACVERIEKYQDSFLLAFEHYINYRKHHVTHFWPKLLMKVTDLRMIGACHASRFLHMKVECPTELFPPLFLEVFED
Androgen receptor (Homo sapiens), sequence (P10275 whole entry, looked up): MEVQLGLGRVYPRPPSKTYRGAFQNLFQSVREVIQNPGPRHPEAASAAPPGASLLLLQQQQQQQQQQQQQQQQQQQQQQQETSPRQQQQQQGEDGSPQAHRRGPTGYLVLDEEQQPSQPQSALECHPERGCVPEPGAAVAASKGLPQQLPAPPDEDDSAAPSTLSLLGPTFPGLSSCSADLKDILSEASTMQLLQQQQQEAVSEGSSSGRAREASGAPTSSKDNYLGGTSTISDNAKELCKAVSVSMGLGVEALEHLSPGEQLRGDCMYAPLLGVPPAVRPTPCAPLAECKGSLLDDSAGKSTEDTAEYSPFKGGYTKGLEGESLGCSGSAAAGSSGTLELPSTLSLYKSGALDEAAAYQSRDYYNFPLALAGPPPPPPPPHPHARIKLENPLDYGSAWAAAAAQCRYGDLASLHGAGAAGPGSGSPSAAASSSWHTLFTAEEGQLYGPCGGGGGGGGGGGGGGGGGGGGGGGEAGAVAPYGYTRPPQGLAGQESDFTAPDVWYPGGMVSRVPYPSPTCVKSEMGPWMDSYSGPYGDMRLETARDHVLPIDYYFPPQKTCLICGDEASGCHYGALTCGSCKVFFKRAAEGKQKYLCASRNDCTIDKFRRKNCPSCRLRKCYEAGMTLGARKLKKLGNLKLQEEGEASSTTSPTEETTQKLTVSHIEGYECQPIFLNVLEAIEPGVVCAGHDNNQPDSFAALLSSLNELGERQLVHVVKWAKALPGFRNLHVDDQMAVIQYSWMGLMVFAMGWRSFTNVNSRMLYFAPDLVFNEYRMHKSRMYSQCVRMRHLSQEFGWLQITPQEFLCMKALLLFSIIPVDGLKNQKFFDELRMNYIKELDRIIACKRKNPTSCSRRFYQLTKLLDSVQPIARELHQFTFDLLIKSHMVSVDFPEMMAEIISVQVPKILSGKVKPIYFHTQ

Regarding `CCCCCCCC(=O)Oc1c(Br)cc(C#N)cc1Br`, the Potency entry in assay [1], in assay [2], in [3] and in [4] was “inactive” each time. For the same molecule, the activity change % (negative = inhibition) in assay [5] is -2.51%.
`FC(F)(F)c1ccc(Cl)c(Cl)c1`: the Potency result in assay [1], in assay [3] and in assay [4] was “inactive” each time. Further, the activation is 6.47% in [6] and -1.21% in [8]. Moreover, in assay [7], the result was inactive. Moreover, the activity change % (negative = inhibition) in assay [5] is 7.4%.
As for `c1ccc2cc3ccccc3cc2c1`, the Potency entry in assay [1], in assay [2], in assay [3], in assay [4] and in [9] was “inactive” throughout. Also, the activation in assay [8] is 13.3%.
Regarding `C[C@]12CCC(=O)C=C1CC[C@@H]1[C@@H]2[C@@H](O)C[C@]2(C=O)[C@@H](C(=O)CO)CC[C@@H]12`, the Potency result in assay [1], in assay [2], in assay [4] and in assay [9] was “inactive” throughout. The Potency in [6] was 15.8 µM (active).
Turning to `c1ccc(B(c2ccccc2)c2ccccc2)cc1`, the Potency entry in [1], in [2], in assay [3] and in assay [4] was “inactive” each time. The activation in assay [8] was -5.17%.
`Nc1ccc(N)c2c1C(=O)c1c(N)ccc(N)c1C2=O`: the Potency result in assay [1], in assay [2], in [3] and in [4] was “inactive” in each case. The activation in assay [6] was 5.62%; in [8], 0.353%. Besides, the molecule was classed as inactive in assay [7]. Moreover, in assay [9], the Potency was 27.3 µM (active).
Take `Cl[Si](Cl)(Cl)c1ccccc1`: the Potency entry in assay [1] and in assay [9] was “inactive” in each case. Further, the values for the activation in assay [6] and in [8] were 7.73% and 5.43%, respectively. Also, in assay [7], the molecule was called inactive. For the same molecule, the activity change % (negative = inhibition) in assay [5] is -0.0742%.
On to `O=C(O)C(Oc1ccc(Cl)cc1)Oc1ccc(Cl)cc1`, for which the Potency entry in [1], in [2], in assay [3] and in assay [9] was “inactive” each time. For the same molecule, the figures for the activation in [6] and in assay [8] were -5.73% and -6.89%, respectively. The result in assay [7] was inactive. The activity change % (negative = inhibition) in assay [5] was -5.07%.
As to `Cc1ccc(N=Nc2c(O)ccc3ccccc23)c([N+](=O)[O-])c1`, the Potency result in assay [1], in assay [2] and in assay [3] was “inactive” each time. Also, the activation was 8.82% in assay [6] and -1.07% in assay [8]. Besides, in assay [7], the molecule was called inactive. In assay [5], the activity change % (negative = inhibition) is -2.29%. Moreover, the Potency in assay [9] was 24.3 µM (active).
As for `Oc1ccc2ccccc2c1N=Nc1ccccc1`, the Potency result in assay [10] is “inactive”. Besides, the Potency in assay [9] is 3.06 µM (active).
Consider `BrC1CCC(Br)C(Br)CCC(Br)C(Br)CCC1Br` (stereo not given), for which the activation in assay [6] is -5.15%; in assay [8], -5.02%. For the same molecule, the molecule was called inactive in [7]. For the same molecule, the Potency result in assay [3], in assay [4] and in [9] was “inactive” each time. Also, the activity change % (negative = inhibition) in assay [5] is 9.02%.
For the molecule `CC(C)=CCC/C(C)=C\CO`, the activation was -0.0899% in assay [6] and -1.71% in assay [8]. Besides, the result in [7] was inactive. Besides, the Potency result in assay [3], in assay [4] and in assay [9] was “inactive” in each case. In addition, the activity change % (negative = inhibition) in assay [5] is -2.03%.
For `O=C(Cl)c1ccc(C(=O)Cl)cc1`, the Potency entry in assay [1] and in assay [3] was “inactive” each time. The activity change % (negative = inhibition) in [5] is 0.623%.
As for `C/C=C/C/C=C\CCCCCCCCOC(C)=O`, the Potency entry in [1], in [4] and in assay [9] was “inactive” throughout. In addition, the activity change % (negative = inhibition) in assay [5] was -5.4%.
Turning to `CO[Si](CCCNCCN)(OC)OC`, the activation in assay [6] was 4.85%. For the same molecule, the call in assay [7] was inactive. Also, the Potency result in assay [4] was “inactive”.
For `CCCCN(CCCC)CCCCCCN(CCCC)CCCC`, the Potency entry in assay [1], in assay [4] and in [9] was “inactive” throughout.
As to `C=CCCCCCCCCCCCC`, the activation was -5.69% in assay [6] and 9.05% in assay [8]. Moreover, in assay [7], the outcome was inactive. Besides, the Potency result in [2], in [3] and in [4] was “inactive” in each case.
As for `C[Si](C)(Cl)[Si](C)(C)Cl`, in assay [6], the activation is -5.2%. Besides, the result in assay [7] was inactive. The Potency result in assay [2], in assay [4] and in assay [9] was “inactive” throughout. Moreover, the activity change % (negative = inhibition) in [5] was 6.15%.
On to `COC(=O)C(C)Oc1ccc(Oc2ncc(C(F)(F)F)cc2Cl)cc1` (stereo not given), for which the Potency result in assay [1], in [4] and in assay [9] was “inactive” each time.
As to `C=C(C)C(=O)OCCN(C)C`, the Potency result in assay [1] and in assay [4] was “inactive” in each case. Further, the activity change % (negative = inhibition) in assay [5] is 5.49%.
For the molecule `CCCCCCc1ccc(N)cc1`, the activation in [6] is -4.5%; in assay [8], -7.39%. Besides, the result in [7] was inactive. The Potency entry in [2] and in assay [3] was “inactive” in each case. For the same molecule, the activity change % (negative = inhibition) in [5] was 1.93%.
As for `CCN(Cc1cccc(S(=O)(=O)O)c1)c1ccc(C(=C2C=CC(=[N+](CC)Cc3cccc(S(=O)(=O)[O-])c3)C=C2)c2ccccc2)cc1`, the Potency result in assay [1] is “inactive”. For the same molecule, the activity change % (negative = inhibition) in assay [5] is -4.54%.
In the case of `CCCCC/C=C\C/C=C\CCCCCCCC(=O)OC`, the Potency result in [1] and in assay [4] was “inactive” in each case. The activity change % (negative = inhibition) in assay [5] was -14.4%.
In the case of `CCCCC(CC)COP(=O)(O)OCC(CC)CCCC` (stereo not given), in assay [1], the Potency result is “inactive”. For the same molecule, the activation in assay [8] was -13.4%. Further, in [9], the Potency is 54.5 µM (active).
Turning to `CCc1c(C(=O)O)c(=O)cnn1-c1ccc(Cl)cc1`, the Potency entry in [1], in assay [3] and in assay [4] was “inactive” in each case. The activity change % (negative = inhibition) in [5] is 4.34%.
As for `CO[Si](OC)(OC)c1ccccc1`, the Potency entry in assay [1], in [3] and in [4] was “inactive” throughout. Moreover, the activation in [8] is -5.49%.
Regarding `C=C[Si](C)(C)O[Si](C)(C)C=C`, the Potency result in assay [1], in [3], in assay [4] and in [9] was “inactive” each time. Moreover, the activity change % (negative = inhibition) in [5] is 3.28%.
`CC(=O)CC(=O)Nc1ccccc1C`: the Potency entry in assay [1] and in [3] was “inactive” in each case. The activation in assay [8] is 2.41%. Moreover, the activity change % (negative = inhibition) in assay [5] was 7.41%.
For `Cc1ccc(S(=O)(=O)C(I)I)cc1`, in [1], the Potency result was “inactive”.
`CCCCOCC(C)O` (stereo not given): the Potency entry in [1], in assay [3] and in assay [4] was “inactive” throughout. Besides, the activation in assay [8] is -3.25%. The activity change % (negative = inhibition) in [5] was -39.6% and 0.784%.
For the molecule `CCCN(CCC)c1c([N+](=O)[O-])cc(C(F)(F)F)c(N)c1[N+](=O)[O-]`, in [1], the Potency result is “inactive”. Moreover, the activation in [8] was -4.44%.
As to `CC/C=C/CCCCCCCCCCOC(C)=O`, the Potency result in assay [1], in assay [3], in assay [4] and in assay [9] was “inactive” throughout. In assay [8], the activation was 2.34%. For the same molecule, the activity change % (negative = inhibition) in assay [5] was 4.15%.
